Experimental data published in PubChem BioAssay (NCI).
“And” between values parts separate entries of the source, which are not always exact repeats. Identical values can stand only once. This is part of a sample that, as a whole, favours compounds with a hit. Of some 83,000 tested, about 20% had one in any assay.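 How to read the values: 0–100, growth inhibition (40 = 60% inhibited); 0, no net growth; -100 to 0, cell death (-40 = 40% of starting cells died; -100 = all dead).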 The source made the active and inactive calls. The calls were made as follows: active = growth percent below 10; inactive = the rest.

What was measured:
Assay in all cases: NCI-60 one-dose screen, 48 h (100 = growth as untreated, 0 = no growth, -100 = all killed)
SK-MEL-2 melanoma = settings: 10 µM unless noted
EKVX NSCLC = settings: 10 µM unless noted
SN12C renal = settings: 10 µM unless noted
UO-31 renal = settings: 10 µM unless noted
TK-10 renal = test system: TK-10 renal
ACHN renal = settings: 10 µM unless noted
CAKI-1 renal = settings: 10 µM unless noted
A498 renal = settings: 10 µM unless noted
CCRF-CEM leukemia = settings: 10 µM unless noted
MOLT-4 leukemia = settings: 10 µM unless noted

Measured: growth

Oc1cc(O)c2c(c1)O[C@H](c1ccc(O)c(O)c1)[C@@H](O)C2
inactive: SK-MEL-2 melanoma 106% | EKVX NSCLC 99.4% | SN12C renal 102% | UO-31 renal 89.5% | TK-10 renal; 10 µM unless noted 106% | ACHN renal 98% | CAKI-1 renal 99.4% | A498 renal 120%

Oc1cc2ccccc2c(-c2c(O)c(O)cc3ccccc23)c1O
active: SK-MEL-2 melanoma 5.57% | CCRF-CEM leukemia -12.5%
inactive: EKVX NSCLC 35.9% | SN12C renal 49.3% | UO-31 renal 13.7% | TK-10 renal; 10 µM unless noted 19.4% | ACHN renal 23.2% | CAKI-1 renal 19.1% | A498 renal 59.1%

NNC(=O)c1ccccc1N
active: CCRF-CEM leukemia -39.5%
inactive: SK-MEL-2 melanoma 168% | EKVX NSCLC 110% | SN12C renal 108% | UO-31 renal 99.2% | TK-10 renal; 10 µM unless noted 129% | ACHN renal 111% | CAKI-1 renal 104% | A498 renal 140% | MOLT-4 leukemia 112%

CN(CCCN(C)CCC1CCCCC1)CCC1CCCCC1
inactive: SK-MEL-2 melanoma 74.8% | EKVX NSCLC 61.4% | SN12C renal 53.1% | UO-31 renal 49.8% | TK-10 renal; 10 µM unless noted 76.1% | ACHN renal 35.4% | CAKI-1 renal 46.9% | A498 renal 84.7% | CCRF-CEM leukemia 20.9%

NNc1ncnc2c1ncn2C1OC(CO)C(O)C1O (stereo unspecified)
inactive: SK-MEL-2 melanoma 73.5% | EKVX NSCLC 60.5% | SN12C renal 27.7% | UO-31 renal 38.1% | TK-10 renal; 10 µM unless noted 52.8% | ACHN renal 15.2% | CAKI-1 renal 36.1% | A498 renal 43%

c1ccc(Nc2ccccn2)nc1
inactive: SK-MEL-2 melanoma 95% | EKVX NSCLC 91.8% | SN12C renal 96.8% | UO-31 renal 96.7% | TK-10 renal; 10 µM unless noted 99.4% | ACHN renal 96% | CAKI-1 renal 95% | A498 renal 112% | CCRF-CEM leukemia 90.9%

CCOC(=O)C1(N)CCCCC1
inactive: SK-MEL-2 melanoma 106% | EKVX NSCLC 97.5% | SN12C renal 93.1% | UO-31 renal 79.6% | TK-10 renal; 10 µM unless noted 96.3% | ACHN renal 104% | CAKI-1 renal 88.2% | A498 renal 173% | CCRF-CEM leukemia 98.1% | MOLT-4 leukemia 107%

CCNC(=O)Oc1ccc[nH]c1=O
inactive: SK-MEL-2 melanoma 107% | EKVX NSCLC 103% | SN12C renal 104% | UO-31 renal 86.6% | TK-10 renal; 10 µM unless noted 110% | ACHN renal 100% | CAKI-1 renal 95.1% | A498 renal 116% | CCRF-CEM leukemia 99%

O=C(NCc1ccccc1)/C(=C/c1ccccc1)NC(=O)c1ccccc1
inactive: SK-MEL-2 melanoma 102% | EKVX NSCLC 103% | SN12C renal 100% | UO-31 renal 92% | TK-10 renal; 10 µM unless noted 108% | ACHN renal 104% | CAKI-1 renal 103% | A498 renal 90.9% | CCRF-CEM leukemia 94.4%

CCC(=O)Oc1ccc2ccccc2c1
inactive: SK-MEL-2 melanoma 95.2% | EKVX NSCLC 95.7% | SN12C renal 91% | UO-31 renal 71.6% | TK-10 renal; 10 µM unless noted 105% | ACHN renal 98.7% | CAKI-1 renal 91.2% | A498 renal 82.7% | CCRF-CEM leukemia 89.8% | MOLT-4 leukemia 99%

COc1cc(-c2ccc(NC(=O)CC(C)=O)c(OC)c2)ccc1NC(=O)CC(C)=O
inactive: SK-MEL-2 melanoma 108% | EKVX NSCLC 108% | SN12C renal 104% | UO-31 renal 86.3% | TK-10 renal; 10 µM unless noted 115% | ACHN renal 88.6% | CAKI-1 renal 97% | A498 renal 110% | CCRF-CEM leukemia 100%

O=C(c1ccccc1)c1ccc(-c2ccc(O)cc2)cc1
inactive: SK-MEL-2 melanoma 59.1% | EKVX NSCLC 64.5% | SN12C renal 83.2% | UO-31 renal 45.2% | TK-10 renal; 10 µM unless noted 68.7% | ACHN renal 50.4% | CAKI-1 renal 103% | A498 renal 65.1% | CCRF-CEM leukemia 60.7% | MOLT-4 leukemia 120%

COc1cc(C(=O)N2CCN(c3ccccc3)CC2)c2ccccc2n1
inactive: EKVX NSCLC 51.6% | SN12C renal 36.8% | UO-31 renal 44.9% | TK-10 renal; 10 µM unless noted 57.1% | ACHN renal 60.6% | CAKI-1 renal 36.2% | A498 renal 32.3% | CCRF-CEM leukemia 29.3%
active: SK-MEL-2 melanoma 3.61%

C=C1C(=O)C2CCC1C2 (stereo unspecified)
inactive: SK-MEL-2 melanoma 101% | EKVX NSCLC 109% | SN12C renal 104% | UO-31 renal 82.2% | TK-10 renal; 10 µM unless noted 109% | ACHN renal 112% | CAKI-1 renal 101% | A498 renal 93.7%

O=C1C=C[C@H](O)[C@@]2(CO)O[C@@H]12
active: SK-MEL-2 melanoma -12.4% | CCRF-CEM leukemia -51%
inactive: EKVX NSCLC 72.4% | SN12C renal 88.7% | UO-31 renal 48.1% | TK-10 renal; 10 µM unless noted 109% | ACHN renal 76.7% | CAKI-1 renal 40% | A498 renal 101% | MOLT-4 leukemia 26.9%

Oc1cccc(CNC2CCCCC2)c1
inactive: SK-MEL-2 melanoma 115% | EKVX NSCLC 115% | SN12C renal 106% | UO-31 renal 86.6% | TK-10 renal; 10 µM unless noted 105% | ACHN renal 107% | CAKI-1 renal 106% | A498 renal 136% | CCRF-CEM leukemia 107%

CCCCCC(=O)OCCC1CCCCC1
inactive: SK-MEL-2 melanoma 106% | EKVX NSCLC 108% | SN12C renal 97.2% | UO-31 renal 92.2% | TK-10 renal; 10 µM unless noted 99% | ACHN renal 107% | CAKI-1 renal 103% | A498 renal 79.3% | CCRF-CEM leukemia 83.8%

C=CC(C)(C)n1cc(C2=C(O)C(=O)C(c3cn(C(C)(C)C=C)c4ccccc34)=C(O)C2=O)c2ccccc21
active: TK-10 renal; 100 µM -99.2% and -100%
inactive: SK-MEL-2 melanoma 95.9% | EKVX NSCLC 87.2% | SN12C renal 101% | UO-31 renal 74.1% | TK-10 renal; 10 µM 92.7% | ACHN renal 94.4% | CAKI-1 renal 89.7% | CCRF-CEM leukemia 78.5%

COc1cccc(C(=O)NNC(=O)c2cccc3ccccc23)c1
inactive: SK-MEL-2 melanoma 107% | EKVX NSCLC 106% | SN12C renal 108% | UO-31 renal 97% | TK-10 renal; 10 µM unless noted 120% | ACHN renal 106% | CAKI-1 renal 102% | A498 renal 105% | CCRF-CEM leukemia 104%

Nc1ccn(C2CC(N)C(CO)O2)c(=O)n1 (stereo unspecified)
inactive: SK-MEL-2 melanoma 122% | EKVX NSCLC 100% | SN12C renal 67.4% | UO-31 renal 72.6% | TK-10 renal; 10 µM unless noted 99.4% | ACHN renal 20.1% | CAKI-1 renal 42.3% | A498 renal 100%

CCOC(=O)C(COS(C)(=O)=O)(COS(C)(=O)=O)C(=O)OCC
inactive: SK-MEL-2 melanoma 114% | EKVX NSCLC 102% | SN12C renal 104% | UO-31 renal 95.7% | TK-10 renal; 10 µM unless noted 111% | ACHN renal 103% | CAKI-1 renal 100% | A498 renal 97.5% | CCRF-CEM leukemia 105%

CCc1ccccc1C(=O)N(CC)CC
inactive: SK-MEL-2 melanoma 123% | EKVX NSCLC 96.6% | SN12C renal 105% | UO-31 renal 91.1% | TK-10 renal; 10 µM unless noted 106% | ACHN renal 104% | CAKI-1 renal 99.7% | A498 renal 86.1% | CCRF-CEM leukemia 97.5% | MOLT-4 leukemia 96.4%

Cc1cc(Cc2ccccc2)c(O)c(Cc2ccccc2)c1
inactive: SK-MEL-2 melanoma 111% | EKVX NSCLC 112% | SN12C renal 79.7% | UO-31 renal 64.6% | TK-10 renal; 10 µM unless noted 98.8% | ACHN renal 92.9% | CAKI-1 renal 80.5% | A498 renal 98.6% | CCRF-CEM leukemia 98.2%

CCOC(=O)CNC(=O)Sc1ccc(C(C)(C)C)cc1
inactive: SK-MEL-2 melanoma 87.1% | EKVX NSCLC 111% | SN12C renal 93.5% | UO-31 renal 64.2% | TK-10 renal; 10 µM unless noted 96% | ACHN renal 101% | CAKI-1 renal 100% | A498 renal 119%

CCCNS(=O)(=O)c1ccc(Cl)cc1
inactive: SK-MEL-2 melanoma 106% | EKVX NSCLC 91.6% | SN12C renal 103% | UO-31 renal 89.9% | TK-10 renal; 10 µM unless noted 106% | ACHN renal 102% | CAKI-1 renal 93.8% | A498 renal 98.9% | CCRF-CEM leukemia 100% | MOLT-4 leukemia 113%

CCN(C(=O)Nc1ccccc1Cl)c1ccccc1
inactive: SK-MEL-2 melanoma 114% | EKVX NSCLC 111% | SN12C renal 113% | UO-31 renal 91.4% | TK-10 renal; 10 µM unless noted 121% | ACHN renal 96.2% | CAKI-1 renal 96.2% | A498 renal 102% | CCRF-CEM leukemia 110%

CC1CCC(C(C)(C)[N+](C)(C)C)CC1 (stereo unspecified)
inactive: SK-MEL-2 melanoma 114% | EKVX NSCLC 96.6% | SN12C renal 102% | UO-31 renal 94.8% | TK-10 renal; 10 µM unless noted 95.6% | ACHN renal 105% | CAKI-1 renal 103% | A498 renal 86.8%

COC(c1ccc2c(c1)OCO2)C(C)Br (stereo unspecified)
inactive: SK-MEL-2 melanoma 101% | EKVX NSCLC 90.3% | SN12C renal 100% | UO-31 renal 91.8% | TK-10 renal; 10 µM unless noted 85.8% | ACHN renal 102% | CAKI-1 renal 83.7% | A498 renal 95.6% | CCRF-CEM leukemia 93.3%

CCOP(=O)(NC(c1ccccc1)c1ccccc1)OCC
inactive: SK-MEL-2 melanoma 109% | EKVX NSCLC 109% | SN12C renal 146% | UO-31 renal 84.4% | TK-10 renal; 10 µM unless noted 112% | ACHN renal 103% | CAKI-1 renal 93% | A498 renal 102% | CCRF-CEM leukemia 103%

O=C(O)C1CSC(c2ccccc2)N1 (stereo unspecified)
inactive: SK-MEL-2 melanoma 89.2% | EKVX NSCLC 99.1% | SN12C renal 93.2% | UO-31 renal 91.6% | TK-10 renal; 10 µM unless noted 95.6% | ACHN renal 94.4% | CAKI-1 renal 105% | A498 renal 81% | CCRF-CEM leukemia 121%
